Reference: PubChem BioAssay
Results with a measured potency or affinity are listed apart. Activity calls are given as the source filed them. Cut-off not given; nearly all actives show IC50 up to about 0.91 µM.

Molecular target: Calcium-dependent protein kinase 4 (Plasmodium falciparum (isolate 3D7)) (UniProt Q8IBS5)
Assay: PfCDPK4 kinase inhibitors, biochemical, TCAMS library (AID 1159588)
Settings: recombinant PfCDPK4, Kinase-Glo ATP depletion luminescence

Chain of Calcium-dependent protein kinase 4 (Plasmodium falciparum (isolate 3D7)) (Q8IBS5 whole entry, looked up): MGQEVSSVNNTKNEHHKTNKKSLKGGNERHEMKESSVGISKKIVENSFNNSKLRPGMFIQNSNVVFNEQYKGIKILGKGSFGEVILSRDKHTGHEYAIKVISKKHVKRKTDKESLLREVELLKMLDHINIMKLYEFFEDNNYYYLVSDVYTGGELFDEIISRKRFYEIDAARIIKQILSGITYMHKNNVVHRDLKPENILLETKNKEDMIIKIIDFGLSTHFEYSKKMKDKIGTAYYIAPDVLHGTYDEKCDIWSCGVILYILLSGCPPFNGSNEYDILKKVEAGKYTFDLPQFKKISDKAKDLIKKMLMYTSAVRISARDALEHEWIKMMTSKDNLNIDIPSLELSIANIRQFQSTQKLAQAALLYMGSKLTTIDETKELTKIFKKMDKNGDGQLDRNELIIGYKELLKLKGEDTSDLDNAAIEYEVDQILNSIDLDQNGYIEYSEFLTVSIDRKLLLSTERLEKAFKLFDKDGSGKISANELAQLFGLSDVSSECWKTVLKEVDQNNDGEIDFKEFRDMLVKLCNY

outcome, inactive:
O=C(N[C@@H](Cc1ccccc1)C(=O)NC1CCCCC1)c1ccc(O)c(-c2ccc(Cl)c(Cl)c2)c1, O=[N+]([O-])c1ccc2nc(Nc3cccc(C(F)(F)F)c3)c(Nc3cccc(C(F)(F)F)c3)nc2c1, C[C@H](Cc1ccc(CCc2ccc(C[C@@H](C)NC[C@H](O)c3cccc(Cl)c3)cc2)cc1)NC[C@H](O)c1cccc(Cl)c1, COc1ccc2nccc([C@@H](O)CN3CCC(NCc4cc5ccccc5[nH]4)CC3)c2n1, C=CCc1cccc(OC)c1OCCCON1C(N)=NC(N)=NC1(C)C, Cc1ccc2nc(-c3ccc(C=CC(=O)NC4CCN(Cc5ccccc5)CC4)cc3)[nH]c2c1, CCOc1c(OC)ccc2c1CCN(CCN1CCC(CNC(=O)c3ccc(-c4ccc(C#N)cc4)cc3)CC1)C2, Nc1ncc(-c2ccc(F)cc2)c2ccc(-c3cccc(F)c3)cc12, O=C(NCc1ccc(F)cc1)c1cc(Br)cc(N2CCN(c3ccncc3)CC2)c1, O=C(Nc1ccc(Cl)c(Cl)c1)N[C@H]1CCN(CCCCCNC(=O)[C@@H]2C[C@H]2c2ccc(Cl)c(Cl)c2)C1, CCOC(=O)c1ccc(COc2ccc(C)nc2)cc1, CC(=O)Oc1cc(C(=O)Nc2ccc(Cl)cc2)cc2ccccc12, O=C(NC1CCN(c2ccnc3cc(Cl)ccc23)C1)c1ccccc1F (stereo not given), COc1cccc2cc(C(=O)N[C@@H](CC(C)C)C(=O)N[C@H](/C=N/N3CCCC3=O)Cc3ccccc3)oc12, O=c1cc(NCCCNCc2csc(Br)c2Sc2ccc(Cl)cc2)[nH]c2ccccc12, CS(=O)(=O)Cc1ccc(Nc2nccc(NC3CCN(c4nccc(C(F)(F)F)n4)CC3)n2)cc1, CCOc1cc2c(cc1OCC)C(c1ccc(O)c(Cl)c1)NCC2 (stereo not given), COc1cc(CN2CCC(C(=O)Nc3ccc(-c4cccc(C)c4)cc3)CC2)ccc1O, CCCCCCn1c(Sc2ccc(C#N)c([N+](=O)[O-])c2)nnc1-c1ccc(N(C)C)cc1, Cc1ccc(NC(=O)c2ccc(N3CCN(c4ccncc4)CC3)cc2)cc1F, Cc1cccc2[nH]c(-c3cccc(-c4ccc(CNCc5cccc(N)c5)cc4)c3)nc12, O=C1OC2(CN1CC1CCN(Cc3ccc(O)c(Cl)c3)CC1)c1ccccc1-c1ccccc12, CCCN(Cc1nnc(-c2cccs2)o1)C(=O)CSc1nnnn1-c1ccc(C)c(C)c1, CCN1C(=O)N(CCC(C)C)C2(CCN(Cc3ccc(OC)cc3O)CC2)C1=O, COc1ccc2c(NN=Cc3cccc([N+](=O)[O-])c3)cc(C)nc2c1, Cn1cncc1C(=O)Nc1cccc(-c2cccc(-c3nc4ccc(C(F)(F)F)cc4[nH]3)c2)c1, N#Cc1ccc(-c2ccc(OCC(O)CN3CCCN(C(=O)C(c4ccc5c(c4)OCO5)N4CCN(C/C=C/c5ccccc5)CC4)CC3)cc2)cc1 (stereo not given), COC(=O)c1ccc2nc(-c3ccc(/C=C/C(=O)NC4CCN(Cc5ccccc5)CC4)cc3)[nH]c2c1, CC(=O)Nc1nnc(SCc2c(C)cc(C(C)(C)C)cc2C)s1, O=C(Cc1ccccc1)NC(CCN1CCC(N(C2CC2)S(=O)(=O)c2cccc(C(F)(F)F)c2)CC1)c1ccc(Cl)c(Cl)c1 (stereo not given), CN(C)c1ccc(-c2csc(C(=O)NC3CCN(CCC(C)(C)C)C3)c2)cc1 (stereo not given), Cc1ccc(CNC(=O)[C@H](Cc2ccccc2)Nc2cc(C)nc(Nc3ccccc3)n2)cc1, CCOC(=O)c1cccc(N/C(N)=N/c2nc(C)cc(NCCc3ccccc3)n2)c1, Cc1cccc2[nH]c(-c3ccc(-c4ccc(NC(=O)NCc5ccccc5)cc4)s3)nc12, COc1cccc(NC(=O)Nc2ccc(C)c(-c3ccc(C(=O)Nc4ccncc4)cc3)c2)c1, Cc1ccc(O)c(-c2cc(C(=O)Nc3ccc(S(=O)(=O)N4CCCC(C)C4)cc3)[nH]n2)c1 (stereo not given), CN(C)CCOC(=O)C1(O)CCC2CC1C2(C)C (stereo not given), COc1ccc(C=C2SC(=O)NC2=Nc2ccccc2)c(OC)c1, O=C(Nc1cccc(-c2cccc(-c3nc4ccc(C(F)(F)F)cc4[nH]3)c2)c1)c1ccoc1, Cc1ccc(Sc2ccc(NC(=O)CN3CCN(C(=O)c4ccco4)CC3)cc2)cc1C
